# ChEMBL document CHEMBL3988442, “University of Dundee, Small-Polar-MMV Screening Library” (2021)
# About 1,200 (3.2%) of roughly 38,000 compounds showed an effect of 50% or more. The median lay at about -58%. Many of the other results were omitted from the sample, so strong results are more common in it than they were.
# Test system: Plasmodium falciparum
# Test: Calibr Malaria Delayed Death Assay SOP
# Assay type: functional, organism-based
# Design: scale not given: in the data most compounds retested in dose-response had high values
# Conditions: concentration 4.99e-06 (unit not given; other assays of the set use mol/L)
row,SMILES,Percent Effect [%]
1,Fc1ccc(Oc2ccc(CNCC3CNc4ccnn4C3)cn2)cc1 (stereo unspecified),-107.9
2,CC(C)S(=O)(=O)CCN1CCc2c(ncn2C2CC2)C1,-95.89
3,c1ccc(Cn2cccn2)c(CN2CCCCC2CCn2ccnc2)c1 (stereo unspecified),62.85
4,O=C(O)c1ccc(CNC(=O)C2CCN(Cc3ccco3)CC2)s1,-25.63
5,c1ccc(CN2CCCC2)c(CNc2cncc3nnnn23)c1,60.42
6,CC(=O)NCc1ccc(C(=O)N2CCCC(n3cncn3)C2)o1 (stereo unspecified),-131.6
7,COC(=O)c1ncccc1N1CCC(C(O)c2ccccc2)CC1 (stereo unspecified),-12.82
8,CC(C)c1cccc(S(=O)(=O)NCCCN2CCC(O)CC2)c1,31.74
9,COc1ncc(CN2C[C@@H]3CC[C@@](O)(c4ccc(C)cn4)[C@@H]3C2)cn1.O=C(O)CC(O)(CC(=O)O)C(=O)O,-80.6
10,CCCn1ncc(CN(Cc2ccsc2)Cc2ccco2)c1C,-133.4
11,CN(C)c1ncc(CNC(=O)Nc2ccccc2C(F)(F)F)n1C,-113.2
12,Cc1ccccc1C1CCN(CCNC(=O)CS(C)(=O)=O)C1 (stereo unspecified),-6.702
13,OC1(CNCc2cnc(N3CCOCC3)nc2)CCCCC1,-76.92
14,NS(=O)(=O)c1ccc(CNCC(=O)NCc2ccc(Cl)cc2Cl)cc1,-66.27
15,O=C1CCC(=O)N1CCn1nnc(-c2ccc(Br)cc2)n1,-91.28
16,CCc1noc(C)c1C(=O)NCc1cc[nH]n1,-11.39
17,CCc1ccsc1C(=O)N1CCCN(Cc2cnn(CC)c2)CC1,-131.2
18,CN(C)CC(C)(C)CN1CCC(c2ccnc(-c3cccc(O)c3)c2)C1 (stereo unspecified),69.12
19,CCN(Cc1cnn(CC)c1)Cc1c(Cl)cncc1Cl,-11.88
20,COCCc1nnc(NC(=O)CCCc2ccccc2)o1,-177.1
21,CC(C)c1nccn1C1CCCN(C(=O)c2nccnc2N)C1 (stereo unspecified),-27.69
22,COc1ccc(NS(=O)(=O)CC2=NC(=O)n3cccc3C2=O)cc1Cl,-78.67
23,CC(C)OCc1noc(C2CCCOC2)n1 (stereo unspecified),-85.93
24,O=C(CO)N1C[C@H]2CN(Cc3cccc(F)c3)C(=O)[C@H]2C1,-121.2
25,CCC1(CC)CC(=O)N(CC(O)c2cc(F)ccc2F)C1=O (stereo unspecified),-120
26,O=C(O)C(F)(F)F.O=C(O)C(F)(F)F.O=C(c1cccnc1)N1CCN2C[C@H](OCc3ccccc3)C[C@H]2C1,-25.13

row,SMILES,Percent Effect [%]
1,O=C(c1cnccn1)N1CCC2(CCCN(Cc3ccoc3)C2)C1 (stereo unspecified),-97.37
2,CCOc1ccc2[nH]c(=O)c(CN3CCCCC3C)cc2c1 (stereo unspecified),-50.88
3,Cc1nnc(NC(=O)CN2CCOC(Cn3cccn3)C2)s1 (stereo unspecified),-152.2
4,CCCn1ncc(CN2C[C@@H]3CCCN3C[C@@H]2Cc2ccccc2)c1C,62.1
5,CC(C)C[C@H](N)C(=O)N1CCSc2ccccc2C1.Cl,47.22
6,Clc1cc(CN2CCCN3CCCC3C2)c2ncccc2c1 (stereo unspecified),88.94
7,Cc1c(F)cc(C(=O)O)cc1S(=O)(=O)Nc1ccc(F)c(C#N)c1,-35.67
8,CNc1nnc(SCc2nnc(C(C)(C)C)o2)s1,-74.95
9,CCCc1nc2c(c(C)c(C)n2Cc2ccncc2)c(N)c1CC,59.32
10,Cc1cc(C(=O)N2CCCC2)ccc1NCc1nc(CC(C)C)no1,-36.08
11,Cc1sc2ncnc(N3CCCC3Cn3cccn3)c2c1C (stereo unspecified),-55.32
12,Cc1cc(N2CCC(c3ncc[nH]3)CC2)cc(C)n1,-30.44
13,O=C(O)c1cc(S(=O)(=O)Nc2cccc3c2OCCO3)c(Cl)cc1F,-73.09
14,COc1ccc([C@@H]2NC(=O)N[C@H]3OCCC[C@H]32)cc1,13.26
15,CC(=O)c1ccc(-c2cc(C(F)(F)F)cc(N(C)C)n2)cc1,-183.7
16,Cc1cccc(CN2C[C@H]3CCC[C@@]3(COCc3csc(C)n3)C2)n1.O=C(O)C(F)(F)F.O=C(O)C(F)(F)F,81.41
17,COc1cccc(CNC(=O)N2CCN(Cc3cc(C)on3)CC2)c1,-21.77
18,Cc1ccc(CN2CCC3(CCCN(Cc4ccc(F)c(F)c4)C3)C2)o1 (stereo unspecified),25.14
19,Cc1cc(C(=O)NCc2ccco2)nn1C,-62.29
20,Cn1ccnc1NC[C@@H]1CCC[C@@H]2CN(Cc3cccnc3)C[C@@H]21.O=C(O)C(F)(F)F,-26.47
21,CN1CCCN(c2nccc(-c3cncnc3C3CCCCC3)n2)CC1,59.73
22,COc1cc(F)ccc1C(C(=O)O)N(C)CCN1CCCC1 (stereo unspecified),71.25
23,NCCC(Cc1ccccc1)c1ccco1 (stereo unspecified),83.75
24,CC(=O)N1CCN(CCNS(=O)(=O)c2cc(F)cc(F)c2)CC1,-120.9
25,COc1cnc(N2CC(N3CCOCC3)C2)nc1-c1ccnn1C,75.52
